The campaign covered roughly 310,000 compounds. About 14,000 (4.5%) showed an effect of 50% or more. Effects have a minus sign here. Many of the other results were omitted from the sample, so strong results are more common in it than they were.
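Further: peak tail current of the secondary pulse compared with the same well before compound.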

The target of this assay is human ether-à-go-go-related gene (hERG) potassium channel (human, UniProt Q12809). The assay can be described thus: primary screen, population patch clamp on CHO cells stably expressing hERG; higher = less effect of the substance.
human ether-à-go-go-related gene (hERG) potassium channel, sequence (Q12809 whole entry, looked up): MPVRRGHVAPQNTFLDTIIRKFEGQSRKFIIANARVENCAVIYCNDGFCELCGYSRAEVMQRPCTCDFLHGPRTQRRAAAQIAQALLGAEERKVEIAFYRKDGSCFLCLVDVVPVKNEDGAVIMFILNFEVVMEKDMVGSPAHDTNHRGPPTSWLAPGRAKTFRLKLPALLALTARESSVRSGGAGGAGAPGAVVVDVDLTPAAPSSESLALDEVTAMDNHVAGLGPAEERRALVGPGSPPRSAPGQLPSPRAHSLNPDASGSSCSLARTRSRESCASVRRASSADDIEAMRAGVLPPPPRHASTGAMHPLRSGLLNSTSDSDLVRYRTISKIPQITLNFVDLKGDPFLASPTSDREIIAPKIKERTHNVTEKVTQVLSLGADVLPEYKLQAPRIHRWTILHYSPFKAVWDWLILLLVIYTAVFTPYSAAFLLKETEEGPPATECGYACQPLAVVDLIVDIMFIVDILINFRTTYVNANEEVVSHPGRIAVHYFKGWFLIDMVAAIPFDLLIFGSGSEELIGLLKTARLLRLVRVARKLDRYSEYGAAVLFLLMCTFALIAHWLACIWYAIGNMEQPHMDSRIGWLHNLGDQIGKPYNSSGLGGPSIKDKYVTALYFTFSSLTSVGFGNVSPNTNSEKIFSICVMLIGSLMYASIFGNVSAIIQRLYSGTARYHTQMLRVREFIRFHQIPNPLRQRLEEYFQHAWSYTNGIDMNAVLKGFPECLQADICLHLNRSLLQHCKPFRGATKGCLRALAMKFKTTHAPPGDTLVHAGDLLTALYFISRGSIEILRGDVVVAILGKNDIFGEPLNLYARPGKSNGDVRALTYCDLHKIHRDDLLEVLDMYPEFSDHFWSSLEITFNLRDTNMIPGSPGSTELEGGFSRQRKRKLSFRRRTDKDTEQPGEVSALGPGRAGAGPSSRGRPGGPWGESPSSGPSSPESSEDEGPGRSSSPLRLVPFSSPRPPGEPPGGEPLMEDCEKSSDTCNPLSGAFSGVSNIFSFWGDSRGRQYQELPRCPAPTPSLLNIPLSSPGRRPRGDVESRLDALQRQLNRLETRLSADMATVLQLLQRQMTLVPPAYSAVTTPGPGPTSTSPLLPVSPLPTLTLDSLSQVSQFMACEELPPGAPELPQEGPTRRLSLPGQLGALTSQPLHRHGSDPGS
Take `O=C(NCCCO)/C(=C/c1ccc(-c2cccc([N+](=O)[O-])c2)o1)NC(=O)c1ccccc1`: the “hERG current change (%, negative = inhibition) at 10uM” value is recorded as -31.5%. `Br.CC1CC(C)CN(CC(=O)c2ccc(OC(F)F)cc2)C1` (centres unmarked): the “hERG current change (%, negative = inhibition) at 10uM” value was -91.5%.

As to `CC(C)C(=O)NC(Nc1cccc2cccnc12)C(Cl)(Cl)Cl` (centres unmarked), the “hERG current change (%, negative = inhibition) at 10uM” value is reported as -17.8%. `O=C(NCCCN1CCN(c2ccc(F)cc2)CC1)C1CCCN(c2ncnc3c2nc2n3CCCCC2)C1` (centres unmarked): the “hERG current change (%, negative = inhibition) at 10uM” value is -66.3%. For the molecule `CN(C(=O)c1ccc2c(c1)SC1=NS(=O)(=O)CCN12)C(c1ccccc1)c1ccccc1`, the “hERG current change (%, negative = inhibition) at 10uM” value is listed as -61%. For the molecule `Cc1c(S(=O)(=O)Nc2ccc3c(c2)OCCO3)c(=O)n(C)c(=O)n1C`, the “hERG current change (%, negative = inhibition) at 10uM” value worked out at -10.7%.

Consider `CC(=O)c1cccc(NC(=O)COc2cc3oc(=O)c(CC(C)O)c(C)c3cc2Cl)c1` (centres unmarked), for which the “hERG current change (%, negative = inhibition) at 10uM” value is on record as -57.7%.

Regarding `Cc1ccc(NS(=O)(=O)c2ccc(C)c(C(=O)N3CCN(C)CC3)c2)cc1.Cl`, the “hERG current change (%, negative = inhibition) at 10uM” value is -14.8%. As for `COc1ccc(S(=O)(=O)N2CCN(C(=S)Nc3ccc(S(N)(=O)=O)cc3)CC2)cc1`, the figure is 15.7%. Consider `O=C(CSc1nnc(-c2ccco2)n1-c1ccccc1)NCCc1ccccc1`, for which the “hERG current change (%, negative = inhibition) at 10uM” value is on record as -69.4%. Then `CN(C)S(=O)(=O)c1ccc(Cl)c(NC(=O)COC(=O)/C=C/c2ccc3ccccc3n2)c1`, with 1.53%; and `O=C(O)c1ccc(OCC(O)Cn2c3ccccc3c3ccccc32)cc1` (centres unmarked), with -18.5%; and `CCN(CC)S(=O)(=O)c1ccc2c(c1)nc(SCC(=O)N(C)C1CCS(=O)(=O)C1)n2CC` (centres unmarked), with 6.94%. As for `COc1ccc(CNc2oc(C)nc2C#N)cc1`, the figure is -1.09%; as for `CCOC(=O)N1CCN(C(=O)c2csc3c2CCCCC3)CC1`, 8.08%. As for `Cc1cc(Nc2c(C)n(C)n(-c3ccccc3)c2=O)n2c(nc3cc(F)c(F)cc32)c1C#N`, the figure is 19.2%; as for `O=C(NC1CCN(Cc2ccccc2)CC1)c1ccc2c(c1)OCCCO2`, -37.1%. As for `COc1ccc(OC)c(NC(=O)C2CCN(C(=O)C3CC(=O)N(c4ccc(C)cc4)C3)CC2)c1` (centres unmarked), the “hERG current change (%, negative = inhibition) at 10uM” value is recorded as -37.7%. For the molecule `CN(C(=O)c1ccccc1C(=O)OCC(=O)Nc1ccc(S(N)(=O)=O)cc1)c1ccccc1`, the “hERG current change (%, negative = inhibition) at 10uM” value was -5.32%. Consider `CCOC(=O)CN/C=C(\C#N)c1ccccc1`, for which the “hERG current change (%, negative = inhibition) at 10uM” value is on record as 16.2%.

Turning to `CCCNC(=O)c1csc(Nc2cccc3ccccc23)n1`, the “hERG current change (%, negative = inhibition) at 10uM” value was found to be -30%. As for `Cl.Clc1ccc(OCCOCCN2CCc3ccccc3C2)c(Cl)c1`, the figure is -69.8%. `CCCNc1ncnc2sc(C)c(C)c12`: the “hERG current change (%, negative = inhibition) at 10uM” value came out at -1.05%. Then `CCCN(CCC)CCNC(=O)CCC(=O)Nc1ccc2nc(N3CCN(C)CC3)cc(C)c2c1`, with 17.7%. Turning to `COc1ccc(CC(=O)Nc2cc(NC(=O)Cc3ccc(OC)c(OC)c3)cc(C(=O)O)c2)cc1OC`, the “hERG current change (%, negative = inhibition) at 10uM” value is on record as 14.3%.

Regarding `COc1ccc(/C=N/NC(=O)c2ccoc2C)cc1CN1CCN(c2ccc(F)cc2)CC1`, the “hERG current change (%, negative = inhibition) at 10uM” value was -76.8%. Then `O=C(NCc1ccccn1)c1ccc(OC2CCN(Cc3ccc(F)cc3F)CC2)cc1`, with -25.9%. As for `COc1ccc(CN2CCCN(C)CC2)c(OC)c1C`, the figure is 11.1%; as for `CC(=O)N(Cc1ccc(F)cc1)C1=C(NCCc2ccccc2)C(=O)c2ccccc2C1=O`, -0.648%. Then `O=C(Nc1ccc(S(=O)(=O)N2CCN(c3ccccc3)CC2)cc1)c1cccs1`, with 8.53%. Take `CCC1(C)Cc2c(sc3nc(NN)n(C)c(=O)c23)CO1` (centres unmarked): the “hERG current change (%, negative = inhibition) at 10uM” value is on record as 13.4%. Take `O=C(Cn1nc(-c2nn(CC(=O)c3ccccc3)c3[n+]2CCCCC3)[n+]2c1CCCCC2)c1ccccc1.[Br-]`: the “hERG current change (%, negative = inhibition) at 10uM” value is given as 12.8%. For `Cc1cc(C(=O)OCC(=O)Nc2nccs2)c2ccccc2n1`, the “hERG current change (%, negative = inhibition) at 10uM” value is reported as 1.22%. As for `COC(=O)c1cc(C)sc1NC(=O)CN1CCN(C(=O)C2CCCO2)CC1` (centres unmarked), the “hERG current change (%, negative = inhibition) at 10uM” value was -34.7%. As for `Cc1ccc(-c2c[n+](CC(=O)OCc3ccccc3)c3n2CCC3)cc1.[Br-]`, the figure is -56.3%. As for `O=C(Nc1ccc2c(c1)OCO2)c1cccc(S(=O)(=O)N2CCCC2)c1`, the figure is -15.9%; as for `O=C(CCN1CCN(CC(=O)Nc2ccccc2F)CC1)Nc1ccccc1F`, -65.4%.

For the molecule `O=C(NCc1ccccc1)c1ccc(Cl)cc1`, the “hERG current change (%, negative = inhibition) at 10uM” value was 2.26%. Then `CCn1c(C)cc(C(=O)CSc2nnnn2C2CCCC2)c1C`, with -53.5%; and `Cc1ccc2cccc(S(=O)(=O)Nc3c(C)n(C)n(-c4ccccc4)c3=O)c2n1`, with -0.878%; and `COc1cc2cc(CCCOC(=O)c3ccc(F)cc3)oc(=O)c2cc1OC`, with -29.5%.

On to `COc1ccc(N/C(C)=C2/C(=O)C(=O)N(CCO)C2c2ccc(Br)cc2)cc1` (centres unmarked), for which the “hERG current change (%, negative = inhibition) at 10uM” value is on record as -49%. As for `Cc1cccc(OCCCCCNCCO)c1`, the figure is 3.93%.

As for `Cc1nn(C)cc1C(=O)NNC(=S)Nc1ccc(Cl)cc1`, the “hERG current change (%, negative = inhibition) at 10uM” value was determined as 12.6%.
